Source: PubChem BioAssay (NCATS)
Where “and” joins values, the source holds several entries; their conditions need not be identical. Equal entries are not always repeated. Results filed as inconclusive are left out. Where a call stands in place of a potency, no number is given. More than one record can exist for a structure, and the calls need not agree. Calls of active or inactive are those of the source. Unless noted, the call rests on the fitted dose curve; in most records, active means well fitted curve in the direction sought with a large enough effect; inconclusive means small, poorly fitted or top-dose-only effect, or another doubt; inactive means no such curve, though single readings can be large; an effect the other way counts as inactive or inconclusive.

Tests used:
[1] = qHTS assay for small molecule agonists of retinoid X receptor alpha signaling (AID 588544; calls by dose curve); settings: HEK293T RXRa-UAS-bla, beta-lactamase reporter, 18 h; 530 nm emission
[2] = biological target: Retinoic acid receptor RXR-alpha (Homo sapiens) (UniProt P19793); experiment: as above; settings: HEK293T RXRa-UAS-bla, beta-lactamase reporter, 18 h; series mostly up to 76.7 µM
[3] = biological target: Thyroid hormone receptor beta (Homo sapiens) (UniProt P10828); experiment: qHTS assay for small molecule agonists of thyroid hormone receptor beta signaling (AID 588545; calls by dose curve); settings: TR-UAS-bla GripTite HEK 293, beta-lactamase ratio, agonist mode, 18 h, percent of T3 response, DMSO as zero; series mostly up to 76.7 µM
Summary of the method: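 Compounds were tested as agonists in TR-UAS-bla-GripTite HEK 293 cells. After 18 hrs at 37 C, CCF4 substrate was added and fluorescence read after 2 hrs at room temperature.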

[4] = qHTS assay for small molecule antagonists of retinoid X receptor alpha signaling (AID 588546); settings: HEK293T RXRa-UAS-bla, beta-lactamase ratio, antagonist mode; measured here: W530 green channel, cytotoxicity proxy;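 further: cells stimulated with 9-cis-retinoic acid as agonist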
Summary of the method: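 Beta-lactamase reporter inhibition, read as CCF4 fluorescence ratio (ex 405, em 460/530 nm) after 2 h at RT. HEK293T UAS-bla cells, 2500/well, were stimulated with 9-cis-RA at 500 or 100 nM final alongside test compound for 18 h at 37 C.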

[5] = biological target: Luciferin 4-monooxygenase (Photinus pyralis) (UniProt P08659); experiment: Biochemical firefly luciferase enzyme assay for NPC (AID 624030); further: nearly all actives have a fitted effect of over 70% in size; further: potency means the concentration at half of the fitted maximal effect; settings: purified P. pyralis luciferase, luminescence, 5 min; series mostly up to 58.6 µM
Summary of the method: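 Direct inhibition of firefly luciferase enzyme (10 nM final, 50 mM Tris Acetate) assessed by luminescence within 5 minutes. Percent activity scaled between DMSO and PTC124 positive control, with concentration-effect curves classified by fit quality and response.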

[6] = S16 Schwann cell viability assay (CellTiter-Glo assay) (AID 624031); settings: S16 rat Schwann cells viability, 24 h; series mostly up to 57.5 µM;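 further: native untransfected S16 rat Schwann cells; cellular ATP luminescence as a viability measure; nearly all actives have a fitted effect of over 70% in size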
Summary of the method: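 Concentration-effect curves come from CellTiter-Glo luminescence of S16 rat Schwann cells after 24 h compound exposure. Each reading was normalized to DMSO wells (0%) and wells without cells, and curves were ranked by r2 and response magnitude.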

[7] = S16 Schwann cell PMP22 intronic element beta-lactamase assay (AID 624044; calls by dose curve; further: nearly all actives have a fitted effect of over 15% in size); settings: S16 rat Schwann cells, PMP22 element beta-lactamase FRET, 24 h; series mostly up to 38.3 µM
Summary of the method: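 Beta-lactamase reporter under a PMP22 intronic regulatory element in stable S16 rat Schwann cells; 24 h compound exposure. 460 nm blue signal normalized between DMSO (0%) and potassium clavulanate, with 535 nm FRET tracking viability; curves classed by r2 and response.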

[8] = biological target: Thyroid hormone receptor beta (Homo sapiens) (UniProt P10828); experiment: qHTS assay for small molecule antagonists of thyroid hormone receptor beta signaling (AID 588547; active means well fitted inhibition curve with a large enough effect in the signal ratio, with a control signal flat, not every such curve was filed as active; the % refers to the signal ratio;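 further: cells stimulated with 0.4 nM T3 agonist during compound exposure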); settings: TR-UAS-bla HEK293, beta-lactamase ratio, antagonist mode, 18 h
Summary of the method: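 Inhibition of T3-driven (0.4nM final) beta-lactamase reporter activity was measured over 0.59 nM to 92 uM compound after 18 h at 37 C. The cells were GripTite HEK293 TR-UAS-bla in charcoal/dextran-stripped serum, with CCF4 ratio read-out and IC50 from Hill fits.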

[9] = biological target: Voltage-gated inwardly rectifying potassium channel KCNH2 (Homo sapiens) (UniProt Q12809); experiment: qHTS Assay for Small Molecule Inhibitors of the Human hERG Channel Activity (AID 588834); settings: U2OS BacMam hERG, FluxOR thallium flux fluorescence; series mostly up to 46.1 µM;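 further: top concentration of the series differs between compounds; lower thallium flux fluorescence means stronger hERG block; nearly all actives have a fitted effect of over 50% in size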
Summary of the method: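 Thallium-flux (FluxOR) read-out on FDSS: fluorescence read 10 s before and 2 min after stimulation buffer. hERG-BacMam-transduced U2OS cells, compound exposure about 10 min. AC50 by standard Hill equation.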

[10] = S16 Schwann cell PMP22 intronic element firefly luciferase assay (AID 624032); settings: S16 rat Schwann cells, PMP22 element FLuc, 24 h; series mostly up to 57.5 µM; further: potency means the concentration at half of the fitted maximal effect; nearly all actives have a fitted effect of over 30% in size
Summary of the method: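 Luciferase reporter of PMP22 intronic-element expression in stably transfected S16 rat Schwann cells, read by ONE-Glo luminescence after 24 h compound exposure at 37 C. Activity scaled between DMSO (0%) and positive-control PTC124; concentration-effect curves quality-classified.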

Sequence of Thyroid hormone receptor beta (Homo sapiens) (P10828 whole entry, looked up): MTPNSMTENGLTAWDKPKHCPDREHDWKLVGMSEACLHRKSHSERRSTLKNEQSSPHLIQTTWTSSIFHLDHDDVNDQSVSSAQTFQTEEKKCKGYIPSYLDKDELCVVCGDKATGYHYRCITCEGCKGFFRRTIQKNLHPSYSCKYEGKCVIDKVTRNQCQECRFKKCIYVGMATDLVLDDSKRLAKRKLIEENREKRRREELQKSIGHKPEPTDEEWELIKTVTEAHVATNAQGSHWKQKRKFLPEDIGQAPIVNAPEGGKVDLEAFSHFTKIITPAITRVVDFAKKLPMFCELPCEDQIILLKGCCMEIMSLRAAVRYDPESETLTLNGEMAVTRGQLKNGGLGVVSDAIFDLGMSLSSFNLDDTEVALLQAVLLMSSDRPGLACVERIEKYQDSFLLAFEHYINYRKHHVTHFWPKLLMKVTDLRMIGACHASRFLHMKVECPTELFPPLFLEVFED
Sequence of Voltage-gated inwardly rectifying potassium channel KCNH2 (Homo sapiens) (Q12809 whole entry, looked up): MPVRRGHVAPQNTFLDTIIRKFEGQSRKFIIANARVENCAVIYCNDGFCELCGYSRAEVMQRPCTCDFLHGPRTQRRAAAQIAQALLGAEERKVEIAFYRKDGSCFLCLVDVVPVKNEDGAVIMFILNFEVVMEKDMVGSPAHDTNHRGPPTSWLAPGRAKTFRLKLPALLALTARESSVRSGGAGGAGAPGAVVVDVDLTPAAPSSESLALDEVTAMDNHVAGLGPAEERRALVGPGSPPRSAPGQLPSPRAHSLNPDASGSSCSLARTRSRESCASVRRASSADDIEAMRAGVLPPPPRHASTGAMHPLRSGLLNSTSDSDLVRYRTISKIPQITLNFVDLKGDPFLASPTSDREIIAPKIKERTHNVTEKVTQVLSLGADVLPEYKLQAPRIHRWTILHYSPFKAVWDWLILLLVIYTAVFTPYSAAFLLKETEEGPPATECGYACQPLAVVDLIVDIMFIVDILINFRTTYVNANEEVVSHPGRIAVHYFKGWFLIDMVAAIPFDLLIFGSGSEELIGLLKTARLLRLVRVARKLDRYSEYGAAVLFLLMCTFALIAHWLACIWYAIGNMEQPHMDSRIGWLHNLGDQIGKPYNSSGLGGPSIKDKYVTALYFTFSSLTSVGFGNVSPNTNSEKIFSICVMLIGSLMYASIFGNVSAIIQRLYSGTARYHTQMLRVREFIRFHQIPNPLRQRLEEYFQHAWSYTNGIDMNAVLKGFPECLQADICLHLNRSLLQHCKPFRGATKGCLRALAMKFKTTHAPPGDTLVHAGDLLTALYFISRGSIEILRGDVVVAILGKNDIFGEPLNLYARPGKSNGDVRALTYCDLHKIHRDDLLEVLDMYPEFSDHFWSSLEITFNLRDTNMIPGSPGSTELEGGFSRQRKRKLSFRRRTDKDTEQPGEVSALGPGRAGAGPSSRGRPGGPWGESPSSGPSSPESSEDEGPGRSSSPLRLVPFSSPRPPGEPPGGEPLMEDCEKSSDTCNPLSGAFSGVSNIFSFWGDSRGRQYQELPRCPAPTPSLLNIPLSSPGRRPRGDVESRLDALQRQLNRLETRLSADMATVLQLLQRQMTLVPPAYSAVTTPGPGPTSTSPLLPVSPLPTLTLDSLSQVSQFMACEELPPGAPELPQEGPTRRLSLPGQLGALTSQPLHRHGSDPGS
Sequence of Luciferin 4-monooxygenase (Photinus pyralis) (P08659 whole entry, looked up): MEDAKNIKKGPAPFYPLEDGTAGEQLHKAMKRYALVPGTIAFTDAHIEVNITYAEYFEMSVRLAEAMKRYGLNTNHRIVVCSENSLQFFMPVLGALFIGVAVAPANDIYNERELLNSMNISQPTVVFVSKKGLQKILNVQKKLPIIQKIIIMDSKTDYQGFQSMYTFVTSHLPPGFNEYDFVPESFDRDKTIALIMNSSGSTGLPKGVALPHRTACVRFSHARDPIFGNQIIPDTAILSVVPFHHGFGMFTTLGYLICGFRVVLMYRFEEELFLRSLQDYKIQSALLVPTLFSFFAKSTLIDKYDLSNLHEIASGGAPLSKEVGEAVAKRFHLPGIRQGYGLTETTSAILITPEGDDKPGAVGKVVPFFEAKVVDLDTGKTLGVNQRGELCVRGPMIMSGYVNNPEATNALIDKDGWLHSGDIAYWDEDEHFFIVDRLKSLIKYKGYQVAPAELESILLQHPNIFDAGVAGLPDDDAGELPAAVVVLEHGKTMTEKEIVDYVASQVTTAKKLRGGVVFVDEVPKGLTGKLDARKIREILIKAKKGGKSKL
Sequence of Retinoic acid receptor RXR-alpha (Homo sapiens) (P19793 whole entry, looked up): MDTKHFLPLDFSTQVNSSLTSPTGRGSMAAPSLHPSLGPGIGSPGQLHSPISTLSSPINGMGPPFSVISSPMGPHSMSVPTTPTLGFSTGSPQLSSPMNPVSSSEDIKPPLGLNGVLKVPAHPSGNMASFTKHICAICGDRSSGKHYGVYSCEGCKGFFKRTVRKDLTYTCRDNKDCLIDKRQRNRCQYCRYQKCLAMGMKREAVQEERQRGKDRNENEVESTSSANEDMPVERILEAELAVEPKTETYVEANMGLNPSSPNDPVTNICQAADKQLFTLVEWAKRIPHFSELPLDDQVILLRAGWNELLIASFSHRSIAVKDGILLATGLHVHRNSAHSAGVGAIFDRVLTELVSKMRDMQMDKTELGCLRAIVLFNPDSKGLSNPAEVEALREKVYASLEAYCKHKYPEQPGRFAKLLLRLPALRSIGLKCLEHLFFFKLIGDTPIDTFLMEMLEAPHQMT

| Compound | max response [1] | outcome [2] | outcome [3] | max response [4] | Potency [5] | Potency [6] | Potency [7] | activity change % (negative = inhibition) [8] | Potency [9] | Potency [10] |
| --- | --- | --- | --- | --- | --- | --- | --- | --- | --- | --- |
| C=CCOC(Cn1ccnc1)c1ccc(Cl)cc1Cl (stereo not given) | -17.1% and -12.6% | inactive | inactive | -20.1% and -17.9% | inactive | inactive | inactive | – | – | – |
| CCCCCCCCC(=O)NCc1ccc(O)c(OC)c1 | 2.94% | inactive | inactive | -4.12% | inactive | inactive | inactive | 5.83% (inactive) | inactive | – |
| Oc1ccc(Cl)cc1Cc1cc(Cl)ccc1O | – | – | – | -8.06% | – | – | – | – | inactive | – |
| CNC(=O)Oc1cccc2ccccc12 | -5.93% and -0.426% | inactive | inactive | -8.18% and 5.92% | inactive | inactive | inactive | -1.73% (inactive) and -9.05% (inactive) | inactive | – |
| CCOC(=O)c1cncn1C(C)c1ccccc1 (stereo not given) | – | – | – | – | – | – | – | – | inactive | – |
| N#Cc1nn(-c2c(Cl)cc(C(F)(F)F)cc2Cl)c(N)c1S(=O)C(F)(F)F (stereo not given) | – | – | inactive | – | inactive | inactive | – | -25.5% (inactive) | inactive | 10.2 µM (active) |
| O=C(NC(=O)c1c(F)cccc1F)Nc1cc(Cl)c(OC(F)(F)C(F)C(F)(F)F)cc1Cl (stereo not given) | 11.9% | inactive | inactive | -7.96% | inactive | – | – | 4.04% (inactive) | inactive | – |
| O=C(CCl)c1ccc(Cl)cc1Cl | – | – | inactive | – | inactive | – | – | – | inactive | – |
| COP(=S)(OC)Oc1ccc(Sc2ccc(OP(=S)(OC)OC)cc2)cc1 | – | – | – | -1.68% | 25.6 µM (active) | inactive | – | – | inactive | – |
| C[C@H]1C(=O)O[C@@H]2CCN3CC=C(COC(=O)[C@](C)(O)[C@]1(C)O)[C@H]23 | -6.89% | inactive | – | -18.5% | inactive | inactive | – | – | inactive | – |
| C[C@@H]1CN(C2CCC(C#N)(c3ccc(F)cc3)CC2)CC[C@]1(C(=O)O)c1ccccc1 (stereo not given in full) | – | – | – | – | – | – | – | – | inactive | – |
